Test results published in PubChem BioAssay (NCATS).
Inconclusive results are not listed. Unmarked numbers belong to inactive results. The source made the active and inactive calls. Calls follow the shape of the dose curve; as a rule, active = well fitted activation curve with a large enough effect in the signal ratio; inconclusive = small, poorly fitted or top-dose-only effect, or effect the other way, or a change in a side signal; inactive = flat fitted curve, though single readings scatter; the % refers to the signal ratio.

experiment: qHTS assay for small molecule agonists of the antioxidant response element (ARE) signaling pathway (AID 651741); details: HepG2 ARE-bla reporter, beta-lactamase FRET ratio, 16 h; series mostly up to 96 µM; activation: at the top concentration; as to activation: % of control where 0% means no effect
In short: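 Beta-lactamase reporter expression driven by the antioxidant response element in HepG2 cells was detected by fluorescence with LiveBLAzer B/G FRET substrate (2 h, room temperature) following 16 h compound treatment at 37 C.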
Potency is read from the fitted curve at half-maximal effect.

SMILES	Potency	activation
O=[N+]([O-])c1ccc(Oc2ccc(C(F)(F)F)cc2[N+](=O)[O-])cc1	48.6 µM (active)	
Cc1ccccc1C(=O)Nc1cccc(OC(C)C)c1		4.63%
CN(C)P(=O)(N(C)C)N(C)C		3.11%
CCOc1ccc(C(C)(C)COCc2cccc(Oc3ccccc3)c2)cc1		0.974%
O=c1[nH]c2ccccc2c(=O)o1		-2.49%
COc1ccc(C(O)(c2cncnc2)C2CC2)cc1 (stereo not given)		-1.14%
CN(C)c1nc(=O)n(C2CCCCC2)c(=O)n1C		1.49%
COC(=O)c1ccccc1CS(=O)(=O)NC(=O)Nc1nc(OC)cc(OC)n1		-2.97%
CCC[CH2][Sn]([CH2]CCC)([O]C(C)=O)[O]C(C)=O	30.6 µM (active)	
O=P(O)(O)CCCl		4.39%
CCOP(=O)(NC(C)C)Oc1ccc(S(C)=O)c(C)c1 (stereo not given)		0.591%
COP(=S)(OC)Oc1nc(Cl)c(Cl)cc1Cl	27.3 µM (active)	
COC(=O)c1ccccc1S(=O)(=O)NC(=O)N(C)c1nc(C)nc(OC)n1		-1.56%
CCCCC(CC)COC(=O)Cl (stereo not given)		-1.04%
CC1CCCCC1NC(=O)Nc1ccccc1 (stereo not given)	34.4 µM (active)	
C=CCC1=C(C)[C@@H](OC(=O)[C@@H]2[C@@H](C=C(C)C)C2(C)C)CC1=O	61.1 µM (active)	
C=CC(=O)OCCCCCC(C)C		3.18%
CCN(CC)C(=O)C(C)Oc1cccc2ccccc12 (stereo not given)		-1.3%
Nc1ccc([N+](=O)[O-])cc1Cl		6%
CNC(=O)Oc1ccc(N(C)C)c(C)c1	54.5 µM (active)	
